In PubChem BioAssay (Tox21):
Records with an inconclusive call do not appear. Activity calls are given as the source filed them. Unless noted, calls come from the whole dose curve; as a rule, active = well fitted curve in the direction sought with a large enough effect in the repeat runs; inconclusive = weak or mixed curves; inactive = no such curve, though single readings can be large; an effect the other way counts as inactive or inconclusive.

Key:
[1] = A CellTox Green Cytotoxicity Assay to monitor cytotoxicity in HepG2 cells - 0 hour (AID 1224882); note: nearly all actives have a fitted effect of over 35% in size; note: potency is the fitted concentration of half-maximal effect
Method in brief: (§1)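 HepG2, 600 cells/well premixed w/ CellTox Green; 5 h settle, 37 C/5% CO2; pintool cpd add (DMSO); 37 C, 40 h; fluorescence read at 0, 8, 16, 24, 32, 40 h.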

[2] = A CellTox Green Cytotoxicity Assay to monitor cytotoxicity in HepG2 cells - 32 hour (AID 1224883); note: nearly all actives have a fitted effect of over 50% in size
Method in brief: as §1

[3] = A CellTox Green Cytotoxicity Assay to monitor cytotoxicity in HEK293 cells - 8 hour (AID 1224884); note: nearly all actives have a fitted effect of over 35% in size
Method in brief: (§2)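 Read-out: fluorescence of a cell-impermeant cyanine dye staining DNA of dead cells, proportional to cytotoxicity. HEK293, 600 cells/well with reagent, compound (23 nL DMSO) added after 5 h; reads at 0, 8, 16, 24, 32, 40 h.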

[4] = qHTS RealTime-Glo MT Cell Viability Assay in HepG2 cells - 16 hour (AID 1224885); note: nearly all actives have a fitted effect of over 50% in size
Method in brief: (§3)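 Luminescence read-out: viable HepG2 cells reduce a prosubstrate to a NanoLuc substrate, giving a signal proportional to live cell number. Reads taken at 0, 8, 16, 24, 32 and 40 h of compound exposure at 37 C.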

[5] = A CellTox Green Cytotoxicity Assay to monitor cytotoxicity in HEK293 cells - 16 hour (AID 1224888); note: nearly all actives have a fitted effect of over 35% in size
Method in brief: as §2

[6] = qHTS RealTime-Glo MT Cell Viability Assay in HepG2 cells - 0 hour (AID 1224889); note: nearly all actives have a fitted effect of over 50% in size
Method in brief: as §3

[7] = A CellTox Green Cytotoxicity Assay to monitor cytotoxicity in HepG2 cells - 8 hour (AID 1224890); note: nearly all actives have a fitted effect of over 45% in size; note: potency is the fitted concentration of half-maximal effect
Method in brief: as §1

[8] = qHTS assay to identify small molecule antagonists of the androgen receptor (AR) signaling pathway using the MDA cell line in the presence of 0.5 nM R1881 - cell viability counter screen (AID 1259242); note: nearly all actives have a fitted effect of over 45% in size
Method in brief: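 Live-cell protease fluorescence, CellTiter-Fluor, 30 min at 37C. Cells: MDA-kb2, 3,000/well, preincubated 5 hr. Compounds plus 0.5 nM R1881 final, 16 hr, 37C, 0% CO2.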

[9] = biological target: Estrogen receptor (Homo sapiens) (UniProt P03372); assay: qHTS assay to identify small molecule antagonists of the estrogen receptor alpha (ER-alpha) signaling pathway using the BG1 cell line in the presence of 0.1 nM 17-beta-estradiol (AID 1259244); note: nearly all actives have a fitted effect of over 50% in size
Estrogen receptor (Homo sapiens), sequence (P03372 whole entry, looked up): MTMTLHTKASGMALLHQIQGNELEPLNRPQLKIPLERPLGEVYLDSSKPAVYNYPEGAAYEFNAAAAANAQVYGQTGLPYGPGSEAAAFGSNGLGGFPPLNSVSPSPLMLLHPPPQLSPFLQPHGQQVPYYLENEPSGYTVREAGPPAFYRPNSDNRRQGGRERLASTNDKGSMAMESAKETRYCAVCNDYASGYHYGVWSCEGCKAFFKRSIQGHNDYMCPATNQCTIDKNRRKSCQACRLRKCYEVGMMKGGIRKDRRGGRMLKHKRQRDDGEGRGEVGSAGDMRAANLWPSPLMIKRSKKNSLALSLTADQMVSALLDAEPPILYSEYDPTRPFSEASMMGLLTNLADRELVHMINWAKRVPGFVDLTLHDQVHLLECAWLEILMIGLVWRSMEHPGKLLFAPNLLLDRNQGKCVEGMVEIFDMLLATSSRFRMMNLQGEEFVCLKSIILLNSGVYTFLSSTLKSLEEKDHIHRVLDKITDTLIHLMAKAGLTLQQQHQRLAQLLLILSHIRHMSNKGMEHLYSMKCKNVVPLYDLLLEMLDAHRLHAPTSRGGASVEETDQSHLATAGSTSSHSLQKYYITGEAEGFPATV
Method in brief: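 Luminescence after ONE-Glo (30 min, room temperature) measured ERE-luciferase activity in VM7Luc4E2 cells treated 22 h with compound and 0.1 nM final 17beta-estradiol as stimulator.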

[10] = qHTS assay to identify small molecule phospholipidosis (PLD) inducers (AID 1259344; active = well fitted curve in the direction sought with a large enough effect; an effect the other way counts as inactive or inconclusive)
Method in brief: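 After 4 h attachment on collagen I, HepG2 cells were dosed with compound alongside LipidTOX Red, kept 24 h at 37 C, fixed, and imaged for lamellar phospholipid pits.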

[11] = qHTS assay to identify small molecule HDAC inhibitors (AID 1259364);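 note: wild-type HCT-116 cells with endogenous class I/II HDAC activity; top concentration of the series differs between compounds; nearly all actives have a fitted effect of over 45% in size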
Method in brief: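 HCT-116 (wild type), 1,500 cells/well, overnight; compound 2 hr 37C 5% CO2; HDAC-Glo I/II reagent 30 min RT; luminescence readout.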

[12] = qHTS assay to identify small molecule HDAC inhibitors - cell viability counter screen (AID 1259365)
Method in brief: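 To flag cytotoxic hits, 1,500 wild-type HCT-116 cells per well, plated the day before, receive test compounds for 2hr at 37 C before CellTiter-Glo reagent and a luminescence read.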

[13] = qHTS assay to identify small molecule agonists of the sonic hedgehog signaling (Shh) pathway - cell viability counter screen (AID 1259366); note: nearly all actives have a fitted effect of over 50% in size; note: potency is the fitted concentration of half-maximal effect
Method in brief: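 Fluorescence from CellTiter-Fluor reports live cells in this counter screen. NIH/3T3-derived Gli1-Luc reporter cells receive test compounds for 24hr at 37C; reagent goes in at 23hr.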

[14] = qHTS assay to identify small molecule antagonists of the sonic hedgehog signaling (Shh) pathway - cell viability counter screen (AID 1259367); note: nearly all actives have a fitted effect of over 55% in size; note: potency is the fitted concentration of half-maximal effect
Method in brief: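 Conditioned medium drove Shh signaling in 3T3 Gli1-Luc cells exposed to compounds at 37C and 5% CO2. Viability was determined from CellTiter-Fluor fluorescence, with reagent incubated 1 hr after 23 hr of treatment.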

[15] = qHTS assay to identify small molecule agonists of the sonic hedgehog signaling (Shh) pathway (AID 1259368; calls by dose curve;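 note: NIH/3T3-derived 3T3Gli1-Luc cells carrying a stable Gli1-driven firefly luciferase reporter; series mostly up to about 92 µM; nearly all actives have a fitted effect of over 15% in size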)
Method in brief: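 Read-out: firefly luciferase luminescence from a Gli1 response element reporter stably integrated in NIH/3T3-derived 3T3Gli1-Luc cells, measured 30 min at room temperature after reagent addition. Compound exposure lasted 24 hr at 37 C, 5% CO2.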

[16] = qHTS RealTime-Glo MT Cell Viability Assay in HEK293 cells - 24 hour (AID 1224886)
Method in brief: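 Nonlytic real-time viability readout: viable cells convert prosubstrate to NanoLuc substrate, giving luminescence proportional to live cell number. HEK293, 600 cells/well, compound added after 5 h, continuous culture at 37 C.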

[17] = qHTS RealTime-Glo MT Cell Viability Assay in HEK293 cells - 8 hour (AID 1224887)
Method in brief: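 Luminescence readout at each listed time point; HEK293, 600 cells/well, RealTime-Glo MT reagent added with cells; compounds pinned (23 nL in DMSO) after 5 h at 37 C; continuous culture at 37 C.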

[18] = qHTS assay to identify small molecule antagonists of the estrogen receptor alpha (ER-alpha) signaling pathway using the BG1 cell line in the presence of 0.1 nM 17-beta-estradiol - cell viability counter screen (AID 1259241); note: nearly all actives have a fitted effect of over 40% in size
Method in brief: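 CellTiter-Fluor read (30 min, 37C) on ER-alpha/ERE-luc VM7Luc4E2 cells; 22 hr compound treatment; agonist 0.1 nM E2 final; same-well multiplex.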

[19] = qHTS assay to identify small molecule antagonists of the sonic hedgehog signaling (Shh) pathway (AID 1259369; calls by dose curve; note: nearly all actives have a fitted effect of over 45% in size)
Method in brief: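 Luminescence readout: firefly Luc under Gli1 response element in 3T3Gli1-Luc cells (NIH/3T3 clone). Antagonist mode, stimulation by conditioned medium; compound exposure 24hr at 37 C, 5% CO2.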

[20] = biological target: Androgen receptor (Homo sapiens) (UniProt P10275); assay: qHTS assay to identify small molecule antagonists of the androgen receptor (AR) signaling pathway using the MDA cell line in the presence of 0.5 nM R1881 (AID 1259243); note: nearly all actives have a fitted effect of over 50% in size; note: potency is the fitted concentration of half-maximal effect
Androgen receptor (Homo sapiens), sequence (P10275 whole entry, looked up): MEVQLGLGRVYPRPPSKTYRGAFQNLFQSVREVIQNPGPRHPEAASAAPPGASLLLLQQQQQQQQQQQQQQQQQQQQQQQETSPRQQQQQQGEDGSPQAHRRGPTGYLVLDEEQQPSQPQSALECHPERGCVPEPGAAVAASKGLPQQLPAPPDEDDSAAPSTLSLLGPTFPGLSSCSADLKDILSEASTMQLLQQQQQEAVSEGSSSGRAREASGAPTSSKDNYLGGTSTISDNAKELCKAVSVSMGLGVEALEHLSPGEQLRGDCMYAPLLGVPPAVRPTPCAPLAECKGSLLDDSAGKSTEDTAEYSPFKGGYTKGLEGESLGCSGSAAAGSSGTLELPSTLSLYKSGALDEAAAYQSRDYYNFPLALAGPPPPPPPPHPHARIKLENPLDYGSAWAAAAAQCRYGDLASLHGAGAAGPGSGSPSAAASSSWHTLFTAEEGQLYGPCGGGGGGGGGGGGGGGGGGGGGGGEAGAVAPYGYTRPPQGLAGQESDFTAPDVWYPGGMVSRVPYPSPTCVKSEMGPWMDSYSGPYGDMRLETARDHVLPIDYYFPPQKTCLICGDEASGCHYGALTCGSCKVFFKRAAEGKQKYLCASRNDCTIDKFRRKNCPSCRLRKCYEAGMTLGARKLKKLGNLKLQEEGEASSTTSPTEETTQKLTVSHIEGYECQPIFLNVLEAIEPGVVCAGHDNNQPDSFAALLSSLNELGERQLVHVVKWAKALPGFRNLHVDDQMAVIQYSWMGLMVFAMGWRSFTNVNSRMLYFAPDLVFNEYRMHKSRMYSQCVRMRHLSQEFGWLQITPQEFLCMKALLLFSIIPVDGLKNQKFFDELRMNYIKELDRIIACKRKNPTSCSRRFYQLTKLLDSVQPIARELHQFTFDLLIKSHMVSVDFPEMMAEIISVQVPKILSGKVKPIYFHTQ
Method in brief: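 MDA-kb2, MMTV-luc (AR/GR elements); 3,000 cells/well; cpd + 0.5 nM R1881 final; 16 hr 37C, 0% CO2; ONE-Glo 30 min RT; luminescence.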
% is set by controls: 0 for no effect and ±100 for the full control effect.

COc1cc(NCc2ccc3nc(N)nc(N)c3c2C)cc(OC)c1OC
active: Potency [13] 15 µM | Potency [14] 15 µM
inactive: Potency [1] | Potency [2] | Potency [3] | Potency [4] | Potency [5] | Potency [6] | Potency [7] | Potency [8] | Potency [9] | Potency [10] | Potency [11] | Potency [12] | Potency [15]

O=C1[C@@H]2[C@H]3CC[C@H](C3)[C@@H]2C(=O)N1CCCCN1CCN(c2ncccn2)CC1
inactive: Potency [1] | Potency [3] | Potency [4] | Potency [16] | Potency [17] | Potency [5] | Potency [6] | Potency [18] | Potency [8] | Potency [9] | Potency [10] | Potency [11] | Potency [12] | Potency [13] | Potency [14] | Potency [19]

COC(=O)C1=C(C)NC(C)=C(C(=O)OC(C)(C)CN(C)CCC(c2ccccc2)c2ccccc2)C1c1cccc([N+](=O)[O-])c1 (stereo unspecified)
inactive: Potency [1] | Potency [2] | Potency [3] | Potency [16] | Potency [5] | Potency [6] | Potency [7] | Potency [18] | Potency [8] | Potency [10] | Potency [11] | Potency [12] | Potency [13] | Potency [14] | Potency [15]
active: Potency [20] 26.6 µM

O=NN(CCCl)C(=O)NCCCl
inactive: Potency [3] | Potency [4] | Potency [16] | Potency [17] | Potency [5] | Potency [6] | Potency [8] | Potency [20] | Potency [9] | Potency [10] | Potency [11] | Potency [13] | Potency [14] | Potency [15]
active: Potency [1] 5.35 µM | Potency [7] 5.35 µM

CCC(Cl)CC(Cl)C(Cl)C(Cl)C(Cl)C(C)Cl (stereo unspecified)
inactive: cytotoxicity [1] 0.838% [at 15.8 µM] | cytotoxicity increase [2] 1.37% [at 15.8 µM] | cytotoxicity increase [3] 24.2% [at 15.8 µM] | activity change, negative = cytotoxic [4] -2.19% [at 15.8 µM] | activity change, negative = cytotoxicity [6] 1.09% [at 15.8 µM] | cytotoxicity increase [7] 7.16% [at 15.8 µM] | activity change, negative = cytotoxicity [18] 0.764% [at 19 µM] | viability change, negative = cytotoxic [8] 0.388% [at 19 µM] | activity, negative = inhibition [20] 72.1% [at 19 µM] | activity change, negative = inhibition [9] 63.4% [at 19 µM] | viability change, negative = cytotoxic [13] -0.751% [at 19 µM] | viability change, negative = cytotoxic [14] 0.145% [at 19 µM] | activity change, negative = inhibition [19] 58.5% [at 19 µM]

COc1cc(S(=O)(=O)Nc2ccccc2)c(OC)cc1N
inactive: Potency [1] | Potency [2] | Potency [3] | Potency [16] | Potency [5] | Potency [6] | Potency [7] | Potency [8] | Potency [9] | Potency [11] | Potency [12] | Potency [13] | Potency [14] | Potency [15] | Potency [19]

Cc1cc(CCCOc2c(C)cc(-c3noc(C(F)(F)F)n3)cc2C)on1
active: Potency [20] 26.6 µM
inactive: Potency [1] | Potency [2] | Potency [3] | Potency [4] | Potency [5] | Potency [6] | Potency [7] | Potency [18] | Potency [11] | Potency [12] | Potency [13] | Potency [14] | Potency [15] | Potency [19]

O=C(C(=O)c1ccco1)c1ccco1
inactive: Potency [1] | Potency [2] | Potency [3] | Potency [4] | Potency [5] | Potency [6] | Potency [18] | Potency [8] | Potency [20] | Potency [9] | Potency [11] | Potency [12] | Potency [13] | Potency [14] | Potency [15] | Potency [19]

COc1ccc(/C=C/C(=O)c2ccc(OC)cc2OC)cc1
inactive: Potency [1] | Potency [3] | Potency [4] | Potency [16] | Potency [5] | Potency [6] | Potency [18] | Potency [8] | Potency [10] | Potency [12] | Potency [13] | Potency [14] | Potency [15]

COC(=O)c1sccc1S(N)(=O)=O
inactive: Potency [1] | Potency [3] | Potency [4] | Potency [16] | Potency [17] | Potency [5] | Potency [6] | Potency [7] | Potency [18] | Potency [8] | Potency [9] | Potency [11] | Potency [12] | Potency [13] | Potency [14] | Potency [15] | Potency [19]

CC1C(C)(C)C2=C(C(=O)CCC2)C1(C)C (stereo unspecified)
inactive: Potency [1] | Potency [3] | Potency [4] | Potency [16] | Potency [5] | Potency [6] | Potency [7] | Potency [18] | Potency [8] | Potency [9] | Potency [11] | Potency [13] | Potency [14] | Potency [15]
